In the library only some 1.2% were active in any assay of this set; here they are far more common.
RXFP1 ag: activates the human relaxin receptor RXFP1 | Q9HBX9 | HEK293T-RXFP1 cAMP TR-FRET, 30 min; response scale: percent of porcine relaxin response, buffer zero | Potency, µM (doses to about 57.5 µM), inactives show at the highest dose activation, usual class: activators | actives 0.3% (n = 370,000); active = well fitted activation curve with a large enough effect; inconclusive = small, poorly fitted or top-dose-only effect; also: potency is read from the fitted curve at half-maximal effect; % is scaled to controls: 0 for no effect and ±100 for the full control effect; nearly all actives have a fitted effect of over 60% in size
Target sequence (Q9HBX9 whole entry, looked up): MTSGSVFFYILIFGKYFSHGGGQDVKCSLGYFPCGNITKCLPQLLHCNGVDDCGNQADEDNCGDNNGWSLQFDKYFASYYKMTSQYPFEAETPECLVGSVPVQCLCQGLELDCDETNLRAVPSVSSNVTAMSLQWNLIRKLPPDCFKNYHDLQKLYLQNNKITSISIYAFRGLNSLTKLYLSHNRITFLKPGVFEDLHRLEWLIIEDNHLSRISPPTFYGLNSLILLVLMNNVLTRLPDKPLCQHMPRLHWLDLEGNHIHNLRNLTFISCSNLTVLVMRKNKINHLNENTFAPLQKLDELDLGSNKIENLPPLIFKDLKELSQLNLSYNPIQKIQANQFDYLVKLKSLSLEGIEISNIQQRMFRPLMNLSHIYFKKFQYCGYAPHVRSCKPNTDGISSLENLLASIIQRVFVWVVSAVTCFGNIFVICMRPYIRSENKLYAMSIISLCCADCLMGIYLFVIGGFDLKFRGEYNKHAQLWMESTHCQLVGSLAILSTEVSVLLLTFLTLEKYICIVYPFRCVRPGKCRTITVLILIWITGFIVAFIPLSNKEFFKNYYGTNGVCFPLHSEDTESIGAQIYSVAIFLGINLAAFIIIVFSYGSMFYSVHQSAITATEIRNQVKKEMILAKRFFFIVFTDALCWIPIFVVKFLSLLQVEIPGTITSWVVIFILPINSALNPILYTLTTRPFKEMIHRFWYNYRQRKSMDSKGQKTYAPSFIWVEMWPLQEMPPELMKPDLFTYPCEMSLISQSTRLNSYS
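HEK293 cells stably expressing RXFP1, treated 30 min at 37C with compounds plus PDE4 inhibitor Ro 20174; cAMP measured by HTRF TR-FRET. Normalized to buffer and 29 nM porcine relaxin; EC50 by Hill fit.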
RXFP1 antagonist: RXFP1 (human) relaxin receptor antagonism; HEK293-RXFP1, relaxin-stimulated cAMP HTRF, 30 min; hits give low values; actives 0.59% (n = 350,000); Q9HBX9; AID 1259400; activity change, negative = inhibition, % at 57.5 µM;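 active = activity change of -60% or lower, but not beyond a set lower limit; inconclusive = change between -60% and -40%, or beyond the set limit; inactive = change above -40%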; also: % is scaled to controls: 0 for no effect and ±100 for the full control effect
gsp ag: gsp mutant agonism; gsp mutant cells, cAMP HTRF, 30 min; Potency, µM (top dose mostly 76.9 µM), without a hit: at the highest dose activation (cAMP increase), most hits filed as activators; actives 0.13% (n = 340,000); AID 624287; active = well fitted activation curve with a large enough effect; inconclusive = small, poorly fitted or top-dose-only effect, or another doubt; inactive = no such curve, though single readings can be large or run the other way; cell line not stated here;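 also: phosphodiesterase inhibitor Ro 20-1724 added with compounds to block cAMP breakdown; potency is read from the fitted curve at half-maximal effect; nearly all actives have a fitted effect of over 60% in size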
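Cells stably selected in G418 were plated at 2000/well, grown 16-24 hr, then given compounds in DMSO with the PDE inhibitor […] (300 uM solution added) for 30 min at 37C; cAMP was read by HTRF.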
gsp antagonist: gsp mutant antagonism | AID 624288 | actives 0.4% (n = 340,000) | Potency, µM (doses to about 76.9 µM), for inactives: at the highest dose activity change, negative = inhibition, most hits filed as inhibitors | gsp-mutant cells, cAMP HTRF, 30 min; calls by dose curve; cell line not stated here;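 also: intracellular cAMP measured with PDE inhibitor Ro 20-1724 present during compound exposure; potency is read from the fitted curve at half-maximal effect; % is scaled to controls: 0 for no effect and ±100 for the full control effect; nearly all actives have a fitted effect of over 65% in size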
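HTRF cAMP measurement after 30 min RT detection following 30 min, 37C compound treatment alongside […] (added as 300 uM solution) in G418-selected cells seeded at 2000/well and grown 16–24 h.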
Akt phos inh: blocks phosphorylation of Akt; Neuro2A IGF-stimulated pAkt S473 HTRF, 20 min; hits give low values; actives 0.32% (n = 360,000); activity change, % for hits at 50 µM; in the data active = activity change below about -80%; inconclusive = mostly about -51% to -80%; also: % is scaled to controls: 0 for no effect and ±100 for the full control effect
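Neuro2A cells in DMEM with 0.5% FBS, overnight at 37 deg C, given compound at single 50 µM final, then IGF (6 nM final) for 20 min at 37 deg C. Lysed; phospho-Akt Ser473 by HTRF after 24 h, 665/615 ratio.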
Numbers without * were called inactive; i = inactive; ? = inconclusive; · = not tested or not shown; ! = a repeat was not active; [ ] = another dose, or the depositor's remark.

SMILES | RXFP1 ag | RXFP1 antagonist | gsp ag | gsp antagonist | Akt phos inh
Cc1ccc(C)c(N2CCN(C(=O)Nc3ccc4c(c3)N(C)C(=O)CS4)CC2)c1 | 5% | -15 | 16% | 40µM* | i
N#Cc1c(N2CCSCC2)nsc1-c1ccccc1Cl | ? | 3 | 16µM* | -8% | i
COc1ccc(-c2cc(C(=O)Nc3c(C)nn(Cc4ccc(F)cc4)c3C)no2)cc1OC | 2% | -4 | · | · | ·
CCOC(=O)N1CCN(c2nc(-c3ccc(F)cc3)cs2)CC1 | -1% | -12 | -35% | 32µM* | i
COC(=O)c1ccc2c(=O)n(-c3ccccc3)c(=S)[nH]c2c1 | -1% | -99* | -33% | -13% | i
CCOC(=O)c1ccc(NC(=O)c2ccc(C)c(S(=O)(=O)N3CCOCC3)c2)cc1 | 1% | ? | 0% | 28µM* | i
CCOC(=O)c1cc2c(=O)n3ccccc3nc2n(CC(C)C)c1=NC(=O)COc1ccc(Cl)cc1 | 2% | · | · | · | ·
Cc1oc(-c2ccccc2Cl)nc1CS(=O)(=O)CC(=O)NCc1ccc(F)cc1 | 2% | · | · | · | ·
CCc1cc2cc(C(=O)Nc3ccc(F)cc3)sc2s1 | ? | 10 | ? | 31% | i
O=C(CSc1nc2ccsc2c(=O)n1CC1CCC(C(=O)O)CC1)c1ccc(F)cc1 (stereo unspecified) | 3% | -8 | ? | ? | i
O=C(c1ccncc1)N1CCN(C2CCC(c3ccccc3)CC2)CC1 (stereo unspecified) | 0% | -64* | -12% | 6% | i
O=C(CCc1cn(Cc2ccc(F)cc2)c2ccccc12)NCCc1ccc(Cl)cc1 | 0% | -3 | · | · | ·
COc1ccc(OC)c(NS(=O)(=O)c2ccc(N3CCCC3=O)cc2)c1 | 4% | 6 | -20% | -3% | -115%*
Cc1ccccc1C(=O)c1cccn1CC(=O)NCCN1CCN(c2cccc(C)c2C)CC1 | 1% | -69* | -17% | -7% | i
Cc1cc(C(=O)N2CCCC(N3CCN(c4cccc(C(F)(F)F)c4)CC3)C2)n[nH]1 (stereo unspecified) | 2% | 2 | -1% | -2% | i
CCc1ccc(NC(=O)C2CCN(S(=O)(=O)c3c(C)noc3/C=C/N(C)C)CC2)cc1 | 2% | -62* | -1% | -9% | i
N=C(N)c1ccc(OCCCOc2ccc(C(=N)N)cc2)cc1 | · | -16 | · | · | ·
CN(Cc1ccc(-n2cccn2)cc1)C(=O)c1cnn2c1NC(c1ccco1)CC2C(F)(F)F (stereo unspecified) | 3% | · | 0% | 32µM* | i
CCc1ccccc1NC(=O)c1ccc2c(c1)nnn2C1CCCC1 | -1% | · | · | · | ·
Cc1ccc(C(C(=O)NC2CCCC2)N(Cc2cccnc2)C(=O)c2snc(C(N)=O)c2N)o1 (stereo unspecified) | 1% | -2 | ? | 1% | -119%*
CCc1nc(Nc2cccc(O)c2)c2oc3ccccc3c2n1 | 5% | -76* | 22% | -26% | i
CC#C[C@]1(O)CC[C@H]2[C@@H]3CCC4=CC(=O)CCC4=C3[C@@H](c3ccc(N(C)C)cc3)C[C@@]21C | 3% | -36 | · | 35µM* | i
Cc1cn([C@@H](CCCCNC(=O)OC(C)(C)C)C(=O)NCCCCCCCCCCC(=O)N2CCN(C(=O)OC(C)(C)C)CC2)nn1 | 0% | · | · | 28µM* | i
COc1ccc(CN2C(=O)c3cccnc3C2=O)cc1S(=O)(=O)NCc1ccc(C)o1 | 16µM* | 21 | ? | 7% | ·
COc1ccc(C(=O)NCC(=O)Nc2ccc(F)cc2)cc1OC | -1% | 5 | 13% | 6% | i
SMILES | RXFP1 ag | RXFP1 antagonist | gsp ag | gsp antagonist | Akt phos inh
COc1ccc(C(CC(=O)Nc2ccc(F)c(Cl)c2)N2Cc3ccccc3C2=O)cc1OC (stereo unspecified) | -1% | · | · | · | ·
CCOC(=O)C1=C(C)N=C2SC(C(=O)OC)=CC(=O)N2C1c1ccc(F)cc1 (stereo unspecified) | 1% | -21 | -38% | ? | -87%*
O=C(Cn1cc(SCc2cccc(F)c2)c2ccccc21)N1CCCC1 | 0% | -25 | · | · | ·
COc1ccccc1N1CCN(C(=O)CN2C(=O)COc3ccc(S(=O)(=O)N4CCCC4)cc32)CC1 | 1% | · | · | · | ·
CCc1ccc(CNC(=O)C(CC)n2nc(C)c3c(C)n(-c4ccccc4)nc3c2=O)cc1 (stereo unspecified) | 3% | -5 | · | · | ·
O=C(NC12CC3CC(CC(C3)C1)C2)c1ccc(Br)o1 | -1% | -110* | -16% | 2% | i
CC(=O)N1N=C(c2ccc(C)o2)CC1c1cccc(F)c1 (stereo unspecified) | -1% | -61* | ? | -4% | i
COc1ccc(NC(=O)CSc2ncnc3c2cnn3CCc2ccccc2)cc1 | 6% | 5 | 8% | -4% | -132%*
Fc1ccc(NCc2ccccc2-c2nnc(-c3ccccc3Cl)o2)cc1Cl | 1% | -8 | · | · | ·
Cc1cc(NC(=O)CSc2nc3ccsc3c(=O)n2CCCC(=O)NCCc2ccccc2)no1 | 3% | -79* | -9%[15.4 µM] | 10% | i
